In ChEMBL document CHEMBL3988442, “University of Dundee, Small-Polar-MMV Screening Library” (2021):
Hit rate of the full screen: of about 69,000 compounds, about 950 (1.4%) showed an effect of 50% or more. The entries come from a sample that favours strong results as a whole.

These molecules were tested on Mycobacterium tuberculosis (assay: Cornell M. t heat shock assay; also: in the data most compounds retested in dose-response had high values).
Format: functional, organism-based
Parameters: dose or concentration left out as unconfirmed

SMILES	Percent Effect
COc1ccc(NC(=O)CCc2c(C)nc3cc(O)nn3c2C)cn1	61.44%
CCc1[nH]c2c(CNc3cncc(C(=O)OC)n3)cc(C)cc2c1C	0.7071%
c1ncn(CC2CCCN2Cc2cn3ccsc3n2)n1 (stereo unspecified)	-23.29%
C[C@H]1CN(c2ccccn2)C[C@@]12CCN(c1cccnc1)C2=O.O=C(O)C(F)(F)F.O=C(O)C(F)(F)F	11.35%
Cc1cnn(CCNCc2csc(-c3ccccc3)n2)c1	104.4%
CC(C)c1cnc(CNc2c(F)cccc2-n2cccn2)o1	8.854%
Cc1nnc(CN(C)C2CCN(Cc3nc4ccccc4n3C)C2)o1 (stereo unspecified)	28.12%
CN(C)C(=O)[C@@H]1C[C@@H]2CCN(C3CCOCC3)C[C@H]2O1.O=C(O)C(F)(F)F	-21.42%
OCC1(CC2CCCCO2)CCN(c2cnc3ccccc3n2)CC1 (stereo unspecified)	103.4%
OC1CCN(CCNc2ncc3c(n2)CCN3c2ccccc2)CC1	-5.755%
CC(C)CCN1C[C@H]2C[C@H](C(=O)Nc3ccccc3)[C@@H](C1)O2.O=C(O)C(F)(F)F	-19.48%
Cc1ccc(CN2CCO[C@H]3[C@H](OCc4cccnc4)CC[C@@H]32)o1.O=C(O)C(F)(F)F.O=C(O)C(F)(F)F	17.99%
CCN(CC)Cc1ccc(C(=O)N2CCN(CC(C)O)CC2)cc1 (stereo unspecified)	9.654%
O=C1NCCCC1NC(=O)C1(c2cccc(Cl)c2)CCC1 (stereo unspecified)	0.8202%
CN1CCN([C@@H]2CCN(CC3=Cc4cc(Cl)ccc4OC3)C[C@H]2O)CC1	-1.479%
CC(C)N(C)Cc1cncc2c1CCN(C1CCOCC1)C2.Cl.Cl.Cl	21.63%
O=C(O)C(F)(F)F.O=C(O)C(F)(F)F.c1cncc(O[C@@H]2CC[C@H]3[C@H]2OCCN3C2CCCC2)c1	-35.82%
Cc1cnc(CN(C)C2CCN(CC(=O)N(C)c3nccs3)C2)o1 (stereo unspecified)	15.65%
Cl.O=C(Nc1nc2c(s1)CNCC2)C1CC1	12.02%
Cc1cnc(N2CCC3(CCCN3C(=O)c3ccco3)CC2)nc1.O=C(O)C(F)(F)F	2.375%
c1ccc(N2CCCC2)c(NCc2ccncc2)c1	-19.28%
Cc1nc(N2CCCC2)nc2c1CCN(Cc1ccco1)CC2.O=C(O)C(F)(F)F	66.31%
COCc1ccccc1CNc1nnc(C)c(C)c1C#N	28.24%
CCc1nnc2n1CC(CNCc1nc(C)c(C)o1)CC2 (stereo unspecified)	-15.23%

SMILES	Percent Effect
c1ccc(-c2cc(CN3C[C@H]4CC[C@H]3C4)on2)cc1	7.341%
Cc1nc(NCc2cccnc2)c2c(n1)c(C)nn2C	15.35%
CCN1CCC2(CC1)OCCN2C(=O)c1cc(Cl)c(OC)c(Cl)c1.Cl	13.79%
Cc1cc(C(F)(F)F)nc(CNc2cc(C)nc3cc(C)nn23)n1	65.55%
CCOCCCn1c(NC(=O)c2cnc(C)cn2)nc2ccccc21	28.96%
O=C(COc1ccccc1)N1C[C@@H]2COC[C@]2(COc2cccnc2)C1.O=C(O)C(F)(F)F	12.4%
O=c1[nH]c(CCN2CCCCC2Cn2cccn2)nc2ccccc12 (stereo unspecified)	29.01%
CSc1ncccc1C(=O)Nc1ccc(Cn2ccccc2=O)cc1	5.912%
Cc1nc[nH]c1CN1C[C@@H]2CC[C@H](C1)N(C(=O)c1cnn(C)c1)C2	-6.364%
Cc1nn(C)c2nc(-c3ccccn3)nc(NCCCOC(C)C)c12	98.39%
CN1CCN(C(=O)Cn2nc(C(F)(F)F)c(Br)c2C2CC2)CC1	82.35%
CN1CCc2nc(C3CCCN(C(=O)CC4CCCCC4)C3)ncc2C1 (stereo unspecified)	-14.45%
CN(Cc1cccc(F)c1)C(=O)CS(=O)(=O)Cc1ccc(Cl)c(Cl)c1	52.33%
CCN1C(=O)C2(CCN(CCN(C)C)CC2)c2ccccc21.O=C(O)C(F)(F)F.O=C(O)C(F)(F)F	-13.81%
CCN(CC)C(=O)Cn1ccc2cc(NC(=O)C3CC3)ccc21	25.7%
O=S1(=O)C[C@@H]2[C@H](C1)N(Cc1cc(Cl)cc(Cl)c1)CCN2CCO	-5.541%
O=C(CN1CCCC1Cn1cncn1)Nc1cccnc1 (stereo unspecified)	62.16%
Cl.O=C1CC2(CCNCC2)C(=O)N1c1cccc(F)c1	-6.229%
CCOC1CC2(CCN(C(=O)COC)CC2)c2cc(C)ccc21 (stereo unspecified)	-4.26%
O=C(O)C(F)(F)F.O=C(c1ccc2ccccc2n1)N1CCC2(CCN2c2ncccn2)C1 (stereo unspecified)	-9.605%
O=C(NC1CCCCC1)c1nnc2ccc(N3CCOCC3)cc2n1	8.79%
Nc1nccc(C2CCCN2CCc2ccccc2)n1 (stereo unspecified)	10.92%
Cc1cnc(Nc2cccc(C3CCCN3Cc3cn(C)nc3C)n2)s1 (stereo unspecified)	104.4%
CCCN(C(=O)c1cnccn1)c1nc2c(s1)CCc1c-2cnn1C	-8.207%

SMILES	Percent Effect
Cn1cc(CN2CC[C@]3(C[C@H](Oc4ccccn4)CO3)C2)cn1.O=C(O)C(F)(F)F.O=C(O)C(F)(F)F	21.89%
O=C(O)C(F)(F)F.O=C(c1ccc(F)cc1)N1C[C@H]2CCC[C@@]2(COCc2ccccn2)C1	7.203%
COCCN(Cc1sccc1C)Cc1nccn1CCOC	-20.4%
Cc1ccc(CN2C[C@@H]3C[C@H](C(=O)NCC4CC4)N(C)[C@@H]3C2)o1.O=C(O)C(F)(F)F.O=C(O)C(F)(F)F	-27.97%
O=C(CS(=O)(=O)c1ncccc1Cl)NC1CCCc2ccccc21 (stereo unspecified)	57.06%
CCOc1ccc(C(=O)CC(SC2CCCCC2)C(=O)O)cc1 (stereo unspecified)	28.66%
Br.Cc1cc(C)c(N(CC(O)CNCc2ccccc2)S(C)(=O)=O)c(C)c1 (stereo unspecified)	3.921%
Cc1ccc2nc(C3CCN(CC4CC4)CC3)nn2c1.O=C(O)C(F)(F)F	-35.41%
COCCN1CCC2(CC1)CC(OCC1CC1)c1ccc(C)cc12 (stereo unspecified)	53.27%
N#Cc1ncn(Cc2c(F)cccc2Cl)n1	-2.259%
CCS(=O)(=O)NCC(=O)N1CC2(CCCC2)c2c(F)cccc21	17.06%
O=C(NCC(O)c1ccc(F)c(F)c1)c1ccccc1F (stereo unspecified)	-2.812%
COc1coc(C(=O)Nc2nc(-c3ccncc3)cs2)cc1=O	-11.7%
COc1cc(C(=O)Nc2cn[nH]c2)ccc1C	-19.45%
CN(C)C(=O)N1CCC2(CCCN(Cc3cnn(C)c3)C2)C1.O=C(O)C(F)(F)F (stereo unspecified)	-9.776%
COCC1c2c(cnn2C)CCN1C(=O)c1cc(C)on1.O=C(O)C(F)(F)F (stereo unspecified)	28.69%
Cc1ccc(-c2cn[nH]c2C2CCCN(c3ncccn3)C2)cc1 (stereo unspecified)	-0.9903%
O=C(O)C(F)(F)F.O=C(O)C(F)(F)F.O=C(O)C(F)(F)F.O=C1C[C@H]2[C@@H](CCN2Cc2ccccn2)N1CCN1CCOCC1	-15.17%
CCc1[nH]c2c(CNc3cnccn3)cc(F)cc2c1C	27.04%
Cc1csc([C@@H]2C[C@H]3CN(c4ncc(F)cn4)C[C@H]3O2)n1.O=C(O)C(F)(F)F	25.07%
Cc1ccc(CC(=O)N2CC[C@@H]3CN(CCN(C)C)CCO[C@@H]3C2)cc1.O=C(O)C(F)(F)F.O=C(O)C(F)(F)F	-3.479%
O=C(O)C(F)(F)F.O=C(O)C(F)(F)F.O=C(O)CN1CCC(F)(F)C2(CCN(c3ccccc3)C2)C1 (stereo unspecified)	100.8%
CCCNC(=O)NC(=O)CNC(C)(C)c1ccc2c(c1)OCCO2	99.39%
Cc1cc(N(C)Cc2cc(C)on2)n2nc(C)c(C)c2n1	82.43%

SMILES	Percent Effect
CCN(Cc1ccncc1)c1cc(C2CCNCC2)nc(C)n1	-13.1%
CN(C)c1ccccc1CN1CCC(N2CCCC2=O)CC1	-7.548%
COc1c(C)cnc(CNCC(C)C)c1C	-4.994%
COCCN1C(=O)[C@H]2CC[C@@H]1CN(C(=O)CCc1n[nH]c(C)c1C)C2	8.165%
O=C(NCC1CC1)C12CC(CN1Cc1nccs1)C2	54.2%
FC(F)(F)c1ccc2nc([C@H]3CCN(C4CCC4)C3)[nH]c2c1	17.31%
CN(Cc1noc(C2CC2)n1)C1CCN(CCc2cnn(C)c2)C1 (stereo unspecified)	-5.5%
O=C(O)C(F)(F)F.c1cc(CN2C[C@H](OCC3CCOCC3)[C@H]3COC[C@H]32)cs1	11.94%
Cc1cc(C)c(CNC(=O)NCC2CCOC2)c(=O)[nH]1 (stereo unspecified)	-20.09%
Cc1nc(C(Cc2ccsc2)NC(=O)CN2CCOCC2)sc1C (stereo unspecified)	-3.287%
Cc1noc(C)c1CS(=O)(=O)Cc1nc(C2CC2)no1	6.324%
CCC[C@@H]1CN(C(=O)c2cc3ccccc3s2)C[C@H]1NS(C)(=O)=O	11.11%
CSCC[C@@H](CO)Nc1nc(-c2ccccn2)nc2c1c(C)nn2C	63.32%
COCCCNC(=O)Cn1c(C)cc(=O)n2nc(-c3cccs3)nc12	14.25%
CC(C)c1cc(C(=O)N2C[C@H]3CC[C@@H]2CN(Cc2cscn2)C3)no1	37.62%
CCN(Cc1cccc2c1OCO2)CC1CCCO1 (stereo unspecified)	-23.06%
CN(Cc1ccccc1OC(F)(F)F)C(=O)C1CCCN(C(N)=O)C1 (stereo unspecified)	92.25%
C[C@@H](N)C(=O)N1CC2(CCNCC2)c2cc(Cl)ccc21.Cl.Cl	-22.5%
C[C@@H]1CN(C(=O)c2ccc[nH]2)C[C@]12CCN(CCN1CCCC1)C2=O.O=C(O)C(F)(F)F	22.28%
O=C(O)C(F)(F)F.O=C1CC[C@H]2[C@H](CCN2c2ncc(F)cn2)N1c1ccccc1	11.33%
Cl.c1nnc(Nc2cncc(C3CCCN3)n2)s1 (stereo unspecified)	104.6%
c1sc(C2CCCCC2)nc1CN1CCn2c(nnc2C2CC2)C1	7.076%
NC(=O)c1ccc(CNC(=O)Nc2cn[nH]c2)cc1	-17.84%
CCC(=O)N1C[C@@H]2CCN(c3cnccn3)C[C@@H]2C1.O=C(O)C(F)(F)F	-28.75%
